In PubChem BioAssay AID720596 (The Scripps Research Institute Molecular Screening Center, 2013):
Out of some 370,000 compounds screened, about 1,600 (0.43%) were called active. The entries come from a sample that favours actives as a whole. Unmarked numbers belong to inactive results. Cut-off read from the data, not from the text of the source: active = inhibition above about 24%; inactive = the rest.

biological target: Major prion protein (Homo sapiens) (UniProt P04156); test: inhibitors of human cell surface prion protein PrPC, primary screen, cell-based, TR-FRET (AID 720596); details: TR-FRET read-out, at 13.8 µM, hits give high values; note: 0% = median of the test wells and 100% = reference compound wells

SMILES	inhibition
CCCCCCCC(=O)NC(Nc1ccccc1OC)C(Cl)(Cl)Cl (centres undefined)	1.28%
CCOC(=O)c1c(-c2ccccc2)oc2ccc(OC(=O)N(C)C)cc12	-3.58%
Cc1ccc(C)c2[nH]c(=O)c(CCNC(=O)c3cccs3)cc12	1.05%
O=C(N/C(=C\c1ccc(F)cc1)C(=O)N1CCCCCC1)c1ccccc1	-7.9%
CC(C)c1ccc(NC(=O)[C@@H](NC(=O)N2CC(=O)Nc3ccccc32)C(C)C)cc1	3.7%
Cc1c(C)n2c(SCC(=O)N3CCCC3)nnc2[nH]c1=O	-1.9%
CC12CN(Cc3ccccc3)CC(C)(CN(Cc3ccccc3)C1)C2=NO	-7.09%
CSc1nnc(CNC(=O)c2ccccc2)n1-c1ccc(F)cc1	0.49%
Cc1ccc(NC(=O)c2sc3nc(N)c(C#N)cc3c2N)cc1	29.7% (active)
CNC(=O)C1CN(C(=O)c2cccc(S(=O)(=O)N3CCc4ccccc43)c2)c2ccccc2O1 (centres undefined)	4.01%
Cc1noc(C)c1NC(=O)Nc1ccc2c(c1)C(=O)N([C@H](C)CO)C[C@H](C)[C@@H](CN(C)S(=O)(=O)c1cn(C)cn1)O2	3.79%
CCNc1nc(NCC)nc(N(C)n2cnnc2)n1	3.48%
C=CCC[C@@H](CCCCC)OC(=O)/C=C/[C@@H](O)[C@H](O)C[C@H](O)CC=C	-5.85%
O=C(c1ccc(-c2ccccc2)cc1)C1CCCN(C(=O)c2cncs2)C1 (centres undefined)	6.46%
Cc1cccc(C(=O)Nc2c(-c3ccc(F)cc3)nc3ncccn23)c1	0.67%
O=C(CCn1nnnc1CN1CCOCC1)N1CCC(c2ccccc2Cl)C1 (centres undefined)	1.76%
COc1ccc2c(CC(=O)OCC(=O)Nc3ccccc3[N+](=O)[O-])coc2c1	-12.7%
O=C(O)CCc1nc2cc(Cl)ccc2n(Cc2ccccc2)c1=O	-3.72%
CC(=O)c1c(C)[nH]c(C(=O)OCC(=O)Nc2c(C)n(C)n(-c3ccccc3)c2=O)c1C	6.5%
Cc1ccc(Cl)cc1N1CCN(C(=O)c2cccc3c(=O)c(C)c(-c4ccccc4)oc23)CC1	3.53%
CCCCNc1c(-c2cccc(Sc3ccc(OC)cc3)c2)nc2ccccn12	24.6% (active)
O=C(CCCOc1ccccc1)Nc1cccc(C(=O)O)c1	2.69%
COc1cccc(Cn2cc(COC(=O)Nc3ccc(F)cc3)nn2)c1	6.34%
Cc1ccc(SCC(=O)NNC(=O)c2ccc(S(C)(=O)=O)cc2)cc1	-1.94%
CCCn1c(=S)[nH]c2ccc(C(F)(F)F)cc21	12.2%
Cc1ccc(OC(=O)c2c(C)nn(-c3ccccc3)c2C)cc1	4.97%
CCc1c(C)[nH]c(=S)c(C#N)c1C	10%

SMILES	inhibition
COC(=O)[C@]12C[C@H](CC(=O)NCc3ccc(C)o3)C(=O)N(CCC3=CCCCC3)C1=C[C@H](C(C)(C)C)O[C@@H]2C	7.81%
Cc1ccsc1C(=O)OCC(=O)Nc1cccc(F)c1	25.2% (active)
CC1(C)CC(=O)C2=C(C1)NCN(CCCN1CCOCC1)C2	-0.29%
C=CCNC(=O)CSc1nc2scc(-c3ccco3)c2c(=O)n1CC=C	25.2% (active)
Cc1ccc(S(=O)(=O)N(C)C)cc1NC(=O)c1ccc(-n2cncn2)c([N+](=O)[O-])c1	-32.8%
O=C(O)C#Cc1cccc2ccccc12	17.9%
CN(C)C(=O)c1nc2ccc(Cl)cn2c1CNCc1cccc(OC(F)(F)F)c1	-9.54%
COc1ccccc1CNC(=O)c1cc(-c2cc(F)ccc2OC)n[nH]1	-1.69%
CC1(C)Cc2ccccc2-c2[nH]c(=S)[nH]c(=O)c21	78.3% (active)
O=C(CN1C(=O)C2C3C=CC(C3)C2C1=O)Nc1nc(-c2ccccn2)cs1 (centres undefined)	2.72%
CCc1ccc(OCC(=O)N(Cc2ccccc2)C2CCS(=O)(=O)C2)cc1 (centres undefined)	7.58%
Cc1ccc(S(=O)(=O)N2CCOCC2)cc1NC(=O)c1ccncc1	7.08%
O=C(Oc1ccccc1)Oc1ccc2c(c1)oc(=O)c1ccccc12	31.3% (active)
COc1cccc2sc3cc(NCC[C@@H]4CCCN4C)ccc3c(=O)c12	44.1% (active)
C[C@H]1CN([C@@H](C)CO)C(=O)CCCn2cc(nn2)CO[C@@H]1CN(C)S(=O)(=O)c1cccs1	6.24%
FC(F)(F)c1cccc(NC(=S)OC2CCC23CCC(c2ccccc2)CC3)c1 (centres undefined)	24.4% (active)
CCC(C)(O)C(=O)OC1C(=O)OC2CC3C(C)=CC(=O)C(O)C3(C)C3C4(O)OCC23C1C(C)C4O (centres undefined)	83.1% (active)
Nc1cc2c(cc1Br)-c1ccc(F)cc1C2=O	-0.15%
CCc1ccc(Oc2coc3cc(OC(=O)c4cc5ccccc5oc4=O)ccc3c2=O)cc1	-6.51%
CSc1nccc(NC(=O)c2ccc(C(C)(C)C)cc2)n1	29.4% (active)
c1ccc(-n2ncc(-c3nn[nH]n3)n2)cc1	1.91%
Cc1ccc(NC(=O)C(=O)NCC2CCN(C(=O)c3cccc([N+](=O)[O-])c3)CC2)cc1	-5.67%
N#C/C=C1\Sc2ccccc2C(=O)N1CC(=O)N1CCN(S(=O)(=O)c2ccccc2)CC1	59.8% (active)
CC(C)N(C(=O)CSc1nc(COc2ccccc2)nc2ccccc12)C(C)C	12.9%
O=C(NC1CCCC1)C1c2ccccc2OCC(=O)N1CC(F)(F)F (centres undefined)	1.68%
CC(C)C(=O)N1CCC2(CC1)Oc1ccc(F)cc1C(=O)C21CC(c2ccccc2)=NO1 (centres undefined)	-0.07%
O=C(c1ccco1)N1CCN(CC(=O)N(C2CCCCC2)C2CCS(=O)(=O)C2)CC1 (centres undefined)	7.46%
